# Assay outcomes as filed in PubChem BioAssay.
# CHRM4 antagonist – human M4 muscarinic receptor antagonists, primary screen, CHO cells, Fluo-8 calcium fluorescence. AID 624125, 2012. actives 0.73% (n = 360,000). inhibition, % at 3 µM. CHO-hM4 cells, ACh EC80. Muscarinic acetylcholine receptor M4 (Homo sapiens), P08173;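 active = inhibition above its plate's cutoff, the mean inhibition of sample wells plus 3 SD, cut at about 27% in these data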;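 note: 0% = acetylcholine EC80 with DMSO and 100% = DMSO without agonist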
# Target sequence (P08173 whole entry, looked up): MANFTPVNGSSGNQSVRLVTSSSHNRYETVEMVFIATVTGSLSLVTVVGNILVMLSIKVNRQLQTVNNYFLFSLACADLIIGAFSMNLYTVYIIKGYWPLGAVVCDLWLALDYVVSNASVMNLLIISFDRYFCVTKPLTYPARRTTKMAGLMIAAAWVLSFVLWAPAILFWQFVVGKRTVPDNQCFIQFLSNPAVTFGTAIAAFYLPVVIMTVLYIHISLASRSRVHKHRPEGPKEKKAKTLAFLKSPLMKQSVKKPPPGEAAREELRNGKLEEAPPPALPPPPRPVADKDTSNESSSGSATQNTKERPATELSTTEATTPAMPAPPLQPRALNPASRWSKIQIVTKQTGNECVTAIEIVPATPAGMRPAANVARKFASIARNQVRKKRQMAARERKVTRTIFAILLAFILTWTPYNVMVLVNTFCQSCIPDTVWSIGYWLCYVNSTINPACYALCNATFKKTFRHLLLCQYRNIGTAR
# M4 ag – human M4 muscarinic receptor agonists, primary screen, CHO-K1 cells, Fluo-8 calcium fluorescence; Muscarinic acetylcholine receptor M4 (Homo sapiens), P08173; AID 624127, 2012; CHO-K1 hM4/Gqi5; vehicle 0%, full acetylcholine response 100%; activation, % at 3 µM; actives 0.14% (n = 360,000);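 active = activation above the run mean over all test wells plus 3 SD, cut at about 32% in these data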;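 note: peak over basal fluorescence ratio per well then scaled between controls; 0% = DMSO wells and 100% = acetylcholine at EC100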
# CHO-K1 Ca PAM – nonselective calcium activators in parental CHO-K1 cells, primary screen, counter-screen for M1 PAM project, cell-based, Fluo-8 calcium fluorescence, full deck, 1536-well; ATP EC20; 0% at ATP EC20, 100% at ATP max; activation, % at 3 µM; actives 0.02% (n = 360,000);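 active = activation above the run cutoff, the mean activation of all test compounds plus 3 SD, cut at about 40% in these data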;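 note: peak over basal fluorescence ratio in a 140 s read after ATP addition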
# CHO-K1 Ca ag – counter-screen for M1 agonists: effect in parental CHO-K1 cells; Fluo-8 calcium fluorescence; scaled to maximal ATP response, vehicle zero; activation, % at 3 µM; actives 0.48% (n = 360,000); in the data active = activation above about 15%;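 note: untransfected CHO-K1 host cells lacking M1 receptor as counterscreen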
# CHO-K1 Ca antag – M1 antagonist counterscreen hit in parental CHO-K1 cells. ATP-induced calcium, Fluo-8 fluorescence. inhibition, % at 3 µM. actives 0.6% (n = 360,000). AID 602250;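 active = inhibition above a per-plate cutoff, the plate's mean sample inhibition plus 3 SD, cut at about 24% in these data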;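 note: 0% = DMSO plus EC80 ATP and 100% = DMSO alone without ATP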
# CHRM4 PAM – human M4 muscarinic receptor positive allosteric modulators, primary screen, CHO-K1 cells, Fluo-8 calcium fluorescence | Muscarinic acetylcholine receptor M4 (Homo sapiens), P08173 | CHO-K1 hM4/Gqi5, ACh EC20; 0% = ACh EC20, 100% = maximal ACh | activation, % at 3 µM | actives 0.4% (n = 360,000) | AID 624126, 2012;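 active = activation above its plate's cutoff, the mean activation of sample wells plus 3 SD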
# * = called active by the depositor; / = not tested or not shown. Compounds with a hit are over-represented: about 2% of the library has one in this group of screens.
SMILES,CHRM4 antagonist,M4 ag,CHO-K1 Ca PAM,CHO-K1 Ca ag,CHO-K1 Ca antag,CHRM4 PAM
CC1(C(=O)NCCc2c[nH]c3ccccc23)CCN1Cc1ccccc1OC(F)F (centres undefined),-2,7,11,3,-10,-7
Nc1c(C(=O)C2CC2)sc2nc(-c3ccccc3)cc(C(F)(F)F)c12,-1,2,-1,109*,75*,5
CC(C)(C)c1ccc(S(=O)(=O)NC(=O)C2(C)CCN2C(=O)Cc2cccc3ccccc23)cc1 (centres undefined),-1,0,21,0,-17,8
CCN1CCN(CC(=O)N2c3ccccc3Sc3ccccc32)CC1,31*,2,3,1,-9,-15
Cc1cc(C)c2c(CN3CCCC3)cc(=O)oc2c1,-2,-1,-8,-1,30*,4
O=C(Nc1ccc(O)cc1)c1ccccc1OCc1ccccc1,5,2,12,16*,-3,-8
COCCCNc1nc(SCc2ccccc2)nc2sc3c(c12)CCC3,6,-1,-5,0,25*,-1
CCCCNc1ccc2c3c(cccc13)C(=O)N(CCCC)C2=O,81*,267*,-23,348*,93*,-39
COCCn1c(SCC(=O)NC2CCCC2)nc2c(c1=O)SCC2,1,-1,-1,0,2,2
Cc1nnn(C23C[C@@H]4C[C@@H](CC(C(=O)N5CCN(c6ccccc6)CC5)(C4)C2)C3)n1,5,1,12,2,-8,-1
COC(=O)c1ccccc1NC(=O)COc1ccc2c(c1)OCO2,0,1,-7,2,30*,3
COc1ccc(-n2c(C)c(C(C)=O)c(C(C)=O)c2C)cc1OC,-20,1,10,0,-11,17*
COc1ccc(-c2cc(=O)oc3cc(OCC(=O)NCC(O)c4ccccc4)ccc23)cc1 (centres undefined),-12,4,-8,0,3,0
CCOc1ccc(/C=C/C(=O)c2c(O)c3ccccc3oc2=O)cc1,14,0,15,0,-4,2
Cn1c(=O)c(C(=O)NNC(=O)c2ccc(Br)cc2)c(O)c2ccccc21,17,1,10,0,-12,-2
C[C@H]1CN([C@@H](C)CO)C(=O)Cc2cc(NC(=O)CCC(F)(F)F)ccc2O[C@H]1CN(C)S(=O)(=O)c1ccc(Cl)cc1,36*,1,2,0,-11,-15
CN(CC(=O)Nc1cc(C(F)(F)F)ccc1-n1cncn1)Cc1ccccc1N1CCOCC1,0,20,-2,2,-7,4
Cn1c(=O)c(C(=O)NCC2CCCO2)c(O)c2ccccc21 (centres undefined),33*,2,-3,0,1,18
CC(C)(C)N(Cc1nc(-c2ccccc2)no1)C(=O)c1ccc2c(c1)OCO2,-4,-1,13,0,-21,7
CCc1nnc(NC(=O)CN2C(=O)NC3(CCCC3)C2=O)s1,8,0,-14,0,15,-2
CCc1nc2ccc(C(=O)N3CCN(C(=O)c4ccco4)CC3)cn2c1N(C)C(=O)C1CCCCC1,-3,1,10,0,-2,-2
NC(=O)c1ccsc1NC(=O)COC(=O)Cc1ccsc1,4,10,7,6,-2,-8
COc1cccc(N2C(=O)CC(NNc3nc4ccccc4s3)C2=O)c1 (centres undefined),-4,13,6,4,-3,-3
CCOc1ccc(C(=O)Nc2cc(-c3nc4ccccc4[nH]3)ccc2Cl)cc1[N+](=O)[O-],15,12,-5,7,26*,-7
CCOC(=O)c1sc(SC)c2c1CCC/C2=N/OC,-6,5,16,3,-4,4
Cc1cccc(NC(=S)NNc2cccc(Cl)c2)c1,2,1,6,0,3,-1
COc1cc(C(=O)NCC(c2cccs2)N2CCOCC2)cc(OC)c1OC (centres undefined),-20,0,8,-1,4,5
C=CC[C@@H](CC(=O)N[C@@H](CO)Cc1ccccc1)C(=O)NCCOC(=O)[C@@H](CC=C)Cc1ccc(F)cc1,-11,3,-14,0,24*,-3
Cc1nn(CC(=O)NCc2ccc(C(=O)O)cc2)c(C)c1[N+](=O)[O-],-8,10,-15,2,24*,-7
